An excerpt weighted towards active compounds, which were near 2.3% of everything screened.
TPT1 inh: inhibitors of Candida albicans tRNA 2'-phosphotransferase TPT1 | hit rate 0.81% among 300,000 | inhibition, % at 5 µM | recombinant caTPT1, FP RNA substrate dephosphorylation;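 active means inhibition above the mean of all tested compounds plus 3 SD, set per screening campaign, cut at about 24% in these data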
IDE act: activators of human insulin-degrading enzyme in cells | HEK cells, FAbeta-B cleavage, fluorescence polarization; 0% vehicle, 100% cell-free pure enzyme wells | activation, % at 5.96 µM | hit rate 0.073% among 340,000 | AID 493087;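 active means activation above the mean of all tested compounds plus 3 SD, set per screening campaign, cut at about 17% in these data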
Rpn11 block: blocks the human proteasome subunit Rpn11. human 26S proteasome, Ub4-pepOG fluorescence polarization; 20S core pre-blocked with epoxomicin. inhibition, % at 20 µM. hit rate 0.59% among 360,000;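 active means inhibition at 20 µM, scaled to each plate's controls, above about 33%, limit read from the data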
IDE inh: cellular human IDE inhibition | P14735 | HEK cells, FAbetaB cleavage, fluorescence polarization | inhibition, % at 5.59 µM | hit rate 0.41% among 320,000 | AID 434962;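 active means percent inhibition above the average of all tested compounds plus 3 SD, set per screening campaign, cut at about 16% in these data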;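 further: IDE supplied by intact live HEK cells; FP after avidin binding of uncleaved biotin substrate so inhibition keeps polarization high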
Calb FLC: affects C. albicans growth with fluconazole | hit rate 0.57% among 300,000 | growth inhibition, % (test concentration not listed) | C. albicans CaCi-2 (fluconazole-resistant clinical isolate) + fluconazole, Alamar Blue growth, 48 h;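 active means growth inhibition above about 58% in most replicates, limit read from the data, passing the limit was not always enough; inconclusive means exactly half the replicates above a set limit; inactive means most replicates below a set limit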;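 further: all wells also contain fluconazole at 8 µg/ml as a sub-toxic cotreatment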
Rin1-Abl PPI inh: inhibitors of human Rin1-Abl protein interaction; P00519+Q13671; hit rate 0.4% among 360,000; TR-FRET Rin1/Abl binding, biochemical; inhibition, % at 7.35 µM; AID 588664; in the data active means inhibition above about 5%, passing the limit was not always enough
TPT1 inh confirm: confirmation of Candida albicans TPT1 inhibitors | shares compounds with TPT1 inh | recombinant caTPT1, fluorescence polarization, RNase T1 coupled | inhibition, % at 5 µM | hit rate 74% among 2,400 | AID 2149;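 active means inhibition above the primary screen limit, the mean inhibition of all tested compounds plus 3 SD, cut at about 25% in these data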
RNase T1 counter: blocks Aspergillus oryzae RNase T1, a TPT1 counter-screen; shares compounds with TPT1 inh; RNase T1 cleavage, fluorescence polarization, 1536-well; inhibition, % at 5 µM; hit rate 83% among 2,400;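 active means inhibition above the solvent-only control well mean plus 3 SD, limit set per screening run, cut at about 23% in these data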;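 further: inhibitors block cleavage so intact labeled substrate keeps polarization high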
Of the large screens only hits and unclear results are named; the others gave an inactive call (follow-up assays come after a bar, where shown).

O=C(COC(=O)CCN1C(=O)/C(=C\C=C\c2ccccc2)SC1=S)Nc1cc(F)ccc1F	TPT1 inh 28 (not shown: Rpn11 block) | TPT1 inh confirm 33 | RNase T1 counter 42
CN1/C(=C/C2CC(=O)N(c3cccc4ccccc34)C2=O)C(C)(C)c2ccccc21 (configuration not stated)	TPT1 inh 38 (not shown: Rpn11 block) | TPT1 inh confirm 54 | RNase T1 counter 68
COc1cc(N2CCCC2)c(OC)cc1/C=C(/C#N)c1cccc(F)c1	TPT1 inh 143, IDE inh 17, Calb FLC inconclusive (not shown: Rpn11 block) | TPT1 inh confirm 145 | RNase T1 counter 140
O=C(O)C(=O)/C(=C\c1ccc(Cl)cc1)c1ccc2ccccc2n1	TPT1 inh 41 | TPT1 inh confirm 35 | RNase T1 counter 49
Cc1ccc2c(c1)c1c(n2CC(O)Cn2ccnc2C)C(=O)CCC1 (configuration not stated)	none
Cc1ccc(C)c(NC(=O)NNC(=O)c2cc3ccccc3cc2O)c1	none
CCC1(c2ccc(F)cc2)NC(=O)N(CC(=O)N2CCN(S(=O)(=O)c3ccc(C)cc3C)CC2)C1=O (configuration not stated)	none (no result: TPT1 inh, IDE inh, Calb FLC)
C/C(=N/Nc1ccc([N+](=O)[O-])cc1)c1ccc(C)cc1C	TPT1 inh 26 | TPT1 inh confirm 36 | RNase T1 counter 47
CCCn1c(N)c(N(CCOC)C(=O)CSc2cc(C)c3cccc(C)c3n2)c(=O)[nH]c1=O	none (no result: TPT1 inh, Calb FLC)
Nc1nonc1C(=O)N/N=C/c1cc(Br)ccc1O	TPT1 inh 33, Calb FLC 101 (no result: IDE act, Rpn11 block, Rin1-Abl PPI inh) | TPT1 inh confirm 30 | RNase T1 counter 38
COc1ccc2c(c1)N(C)/C(=C/c1cccc[n+]1C)S2	none
CC(=O)c1cccc(NS(=O)(=O)c2ccc(-c3cnc(C4CC4)o3)cc2)c1	TPT1 inh 28 | TPT1 inh confirm inactive | RNase T1 counter inactive
CCN(C(=O)COC(=O)c1ncc(Cl)c(Cl)c1Cl)c1c(N)n(Cc2ccccc2)c(=O)[nH]c1=O	none (no result: TPT1 inh, IDE inh, Calb FLC)
COc1ccc(-c2c(C)c3ccc(O)cc3oc2=O)cc1OC	none
Cc1ccc2nc(SCC(=O)Nc3ccc4sc(C)nc4c3)c(C#N)cc2c1	TPT1 inh 25 | TPT1 inh confirm inactive | RNase T1 counter inactive
NC(=O)c1ccc(NC(=O)c2ccc(COc3ccc(F)cc3)o2)cc1	none (no result: TPT1 inh, Calb FLC)
CS(=O)(=O)N1CC2CCCN2c2cc(C(F)(F)F)ccc21 (configuration not stated)	TPT1 inh 28 | TPT1 inh confirm inactive | RNase T1 counter inactive
O=C(Nc1sccc1C(=O)NCc1ccco1)c1cccnc1	TPT1 inh 24, Calb FLC inconclusive | TPT1 inh confirm 42 | RNase T1 counter 56
O=C(NNC(=O)c1ccccc1O)c1ccc(S(=O)(=O)Nc2ccccc2)cc1	none
COc1cc(C2C(C#N)=C(N)N(N(C)C)C3=C2C(=O)CC(C)(C)C3)cc(OC)c1OC (configuration not stated)	none
Cc1cc(C)n(CCCNC(=O)c2ccc(C)o2)n1	none (no result: TPT1 inh, Calb FLC)
Cc1nc(NC(=O)CSc2nnc(C3CC3)n2C)sc1C	none
COc1ccc(C(=S)N2CCN(c3ccccc3Cl)CC2)cc1OC	none
COCCN=c1scc(-c2ccc3c(c2)NC(=O)CO3)n1/N=C(\C)c1ccc(O)cc1	TPT1 inh 27 | TPT1 inh confirm inactive | RNase T1 counter inactive
O=C(O)c1cc2c(N3CCC(Cc4ccccc4)CC3)ncnc2s1	Calb FLC inconclusive
CCC1Nc2ncnc(N3CCCCC3)c2N(Cc2ccc(OC)cc2)C1=O (configuration not stated)	none (no result: TPT1 inh, Calb FLC)
CCOc1ccc(N2C(=O)CC(/C=C3/N(C)c4ccccc4C3(C)C)C2=O)cc1 (configuration not stated)	TPT1 inh 25 | TPT1 inh confirm inactive | RNase T1 counter 26
CSc1nsc(/C=C/Nc2cccc(Cl)c2)c1C#N	TPT1 inh 36 (no result: Calb FLC) | TPT1 inh confirm 26 | RNase T1 counter 34
N#C/C(=C/c1ccc(N2CCCCCC2)o1)c1ccc(F)cc1	TPT1 inh 158 (not shown: Rpn11 block) | TPT1 inh confirm 182 | RNase T1 counter 168
CCOc1cc(/C=C2\C(=O)N(c3nc(-c4ccc(Br)cc4)cs3)N=C2c2ccccc2)ccc1O	TPT1 inh 41, Calb FLC inconclusive | TPT1 inh confirm 100 | RNase T1 counter 104
COc1ccc(C(=O)/C=C2\NCCc3cc(OC)c(OC)cc32)cc1OC	TPT1 inh 53 | TPT1 inh confirm inactive | RNase T1 counter 25
C[C@@H]1CN=C2N(CCNC(=O)CCC3CCCCC3)[C@H](Cc3ccc(O)cc3)CN21	none

Compound activity deposited in PubChem by several laboratories.
